Source: PubChem BioAssay
Env fusion inh = inhibitors of HIV Env-mediated cell fusion; HeLa-JRFL Env/CEM21 cell fusion, luciferase; inhibition, % at 12.3 µM; AID 651610; hit rate 1.1% among 360,000;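 active = mean replicate inhibition score of at least 50 and every replicate individually at or above 50; inconclusive = only one of the two criteria met; inactive = mean below 50 and not all replicates reaching 50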
MITF act = MITF TRPM1 promoter activation in melanoma cells; hit rate 0.75% among 300,000; AID 588334; activation, % at 12.5 µM; SK-MEL-5 TRPM1-promoter luciferase, 24 h; % of positive control, neutral wells = 0;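 active = mean activation of at least 80% with every replicate also reaching 80%; inconclusive = mean reaches 80% but some replicate falls short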
GSIS activator = GLuc luminescence reporter in INS-1E cells, primary screen for activators of glucose-dependent secretion of insulin. INS-1E GLuc reporter insulin secretion, 2-3 h. activation, % at 16.6 µM. hit rate 0.61% among 370,000;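 active = lowest replicate activation of at least 40%, so every replicate reaches that level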
CFTR F508del cor = CFTR F508del correction in bronchial cells; CFBE cells, YFP halide quenching; stimulated with forskolin plus potentiator P3; % fluorescence drop versus neutral controls; activity (quench increase), % at 7.58 µM; hit rate 0.36% among 350,000;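 active = mean added fluorescence quench of at least 8% versus neutral control, with both replicates also reaching 8%; inconclusive = only one of the mean or replicate conditions met; inactive = mean below 8% and not both replicates reaching 8%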;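 note: cells transiently co-express mutant CFTR-F508del with the halide-sensitive YFP; corrector assay measuring rescue of mutant channel to the surface after 24 h compound exposure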
Wnt bcat act = activators of Wnt/beta-catenin signaling | Wnt/beta-catenin reporter cell assay, activator, plate reader | hit rate 1.2% among 300,000 | activation, % at 9.35 µM; in the data active = activation above about 30%, passing the limit was not always enough; inconclusive = no clear call, values can overlap the other calls
Of the large screens only hits and unclear results are named; the others gave an inactive call; ! = not active in a repeat; [ ] = dose if it differs, or a comment. A selection: hits, their analogues and other compounds. The true share with any hit is near 2.7%.

CO[C@@H]1CN(C)C(=O)c2cc(NC(=O)c3cccc(Oc4ccccc4)c3)ccc2OC[C@H](C)NC[C@H]1C	none (no result: Env fusion inh, MITF act, Wnt bcat act)
O=C(Nc1cc(F)ccc1F)N1CC(=O)N2[C@H](CO)[C@H](c3ccc(-c4cccnc4)cc3)[C@H]2C1	none (no result: Env fusion inh, MITF act, Wnt bcat act)
C[C@H]1CN([C@@H](C)CO)S(=O)(=O)c2ccc(-c3ccncc3)cc2O[C@@H]1CN(C)C(=O)C1CCCCC1	none (no result: MITF act, Wnt bcat act)
CCS(=O)(=O)N1CCC(c2nc(-c3ccc(C)cc3)no2)CC1	none (no result: GSIS activator, CFTR F508del cor, Wnt bcat act)
C[C@H]1CC=CC[C@H](c2cccc(Cl)c2)NC(=O)[C@H](C)N(C)C(=O)c2ccccc2O1 (mixture of isomers)	none (no result: Env fusion inh, MITF act, CFTR F508del cor, Wnt bcat act)
COc1ccc(C2Nc3ccccc3C(=O)N2c2ccc(C)cc2)cc1Cn1cc([N+](=O)[O-])cn1 (stereo unspecified)	MITF act 91 (no result: Env fusion inh)
COc1ccc(-c2cc(C(=O)N3CCCCCC3)no2)cc1	none
CN1C(=O)c2ccc(N3CCCC3)cc2C1=O	none (no result: Env fusion inh, CFTR F508del cor, Wnt bcat act)
CCN(CC)S(=O)(=O)c1cccc(NC(=O)c2ccc(-n3nc(C)cc3C)cc2)c1	Env fusion inh 66.8 (no result: CFTR F508del cor)
O=C(Nc1ccc2c(c1)[C@H]1C[C@H](CC(=O)N3CCCCC3)O[C@@H](CO)[C@H]1O2)NC1CCCC1	none (no result: MITF act, Wnt bcat act)
COC(=O)c1ccc(COc2cc(O)c3c(c2)OC(C)(C)CC3=O)cc1	none (no result: Env fusion inh, GSIS activator, CFTR F508del cor)
CCNC(=O)NC(=O)COC(=O)c1ccccc1SCC(=O)NC(=O)NCC	Wnt bcat act 53 (no result: GSIS activator, CFTR F508del cor)
CCN(c1ccccc1)c1nc(Cl)nc2c1cnn2C	GSIS activator 46
Cc1noc(C)c1NC(=O)Nc1ccc2c(c1)C(=O)N([C@H](C)CO)C[C@@H](C)[C@H](CN(C)S(=O)(=O)c1ccc(F)cc1)OCCCC[C@@H](C)O2	none (no result: MITF act, Wnt bcat act)
COc1ccc(C(=O)c2cc([N+](=O)[O-])ccc2N2CCOCC2)cc1	CFTR F508del cor 11
C[C@H](CO)N1C[C@H](C)[C@@H](CN(C)C(=O)CCCN(C)C)OCCCC[C@H](C)Oc2ccc(NS(C)(=O)=O)cc2C1=O	none (no result: MITF act, Wnt bcat act)
C[n+]1c2cc(N)ccc2cc2ccc(N)cc21	CFTR F508del cor 62
O=C(O)COc1ccc(/C=C/c2nc(-c3ccccc3O)n[nH]2)cc1	none (no result: MITF act)
COc1ccc(-c2nc(NC(=O)Cn3c(=O)oc4ccccc43)sc2C)cc1	none
Cc1cccc(OCCC(=O)NCC(=O)Nc2cccc(C)c2C)c1	none (no result: CFTR F508del cor)
CCCNC(=O)N(C)C[C@@H]1Oc2ncc(-c3ccccc3F)cc2C(=O)N([C@H](C)CO)C[C@@H]1C	none (no result: MITF act, Wnt bcat act)
O=C(CC(c1ccccc1O)N1CCCCC1)N1CCCCC1 (stereo unspecified)	Wnt bcat act 39 (no result: MITF act, GSIS activator, CFTR F508del cor)
O=C1[C@H]2[C@@H](c3ccc(Cl)cc3)N3C(=O)N(c4cccc(Br)c4)C(=O)[C@@]3(Cc3ccc(Cl)cc3)[C@H]2C(=O)N1C1CCCCC1	Env fusion inh 82
Cc1c(-c2nc(N)nc(Nc3ccccc3F)n2)oc2ccccc12	MITF act 122 (no result: GSIS activator, CFTR F508del cor, Wnt bcat act)
COCC(=O)Nc1ccc2c(c1)OC[C@@H](C)N(C(=O)c1ccncc1)C[C@H](C)[C@H](OC)CN(C)C2=O	none (no result: MITF act, Wnt bcat act)
O=C(C[C@H]1CC[C@@H]2[C@H](COC[C@@H](O)CN2Cc2cc(F)cc(F)c2)O1)NCc1cccc(F)c1	none (no result: Env fusion inh, MITF act, Wnt bcat act)
Cc1noc(C)c1NC(=O)Nc1ccc2c(c1)CC(=O)N([C@@H](C)CO)C[C@H](C)[C@@H](CN(C)S(=O)(=O)c1cccs1)O2	none (no result: MITF act, Wnt bcat act)
COc1ccc(Nc2nc(N)c3ccccc3n2)c(OC)c1	MITF act 89
Cc1cc(CNC(=O)c2ccc3nc(Cc4ccccc4F)oc3c2)nn1C	MITF act 93.7
C[C@H](CO)N1C[C@H](C)[C@H](CN(C)S(=O)(=O)c2ccc(F)cc2)Oc2ncc(/C=C/c3ccccc3)cc2C1=O	Env fusion inh 49.8![16.7 µM] (no result: MITF act, Wnt bcat act)
C#CC(=O)CC1(CN(Cc2ccccc2)C(=O)OC(C)(C)C)CCCCC1	GSIS activator 53.9
CCOC(=O)c1c(NC(=O)Cn2nc(C(F)(F)F)cc2C)sc(C)c1C	GSIS activator 61 (no result: CFTR F508del cor)
CCOc1ccc(N(C(=O)/C=C/C(=O)Nc2cc(C)on2)C(C(=O)NC2CCCC2)c2ccccc2C)cc1 (stereo unspecified)	none (no result: Env fusion inh)
CCC(=O)N1[C@@H](CO)[C@@H]2c3ccccc3N(C(=O)Nc3ccccc3Cl)C[C@@H]21	none (no result: Env fusion inh, MITF act, Wnt bcat act)
C[C@H]1CN([C@@H](C)CO)C(=O)c2cccc(NS(=O)(=O)c3cccs3)c2O[C@@H]1CN(C)Cc1ccncc1	none (no result: Env fusion inh, MITF act, Wnt bcat act)
CC(C)c1ccc2oc(=O)cc(CN3CCCCC3)c2c1	GSIS activator 44
C[C@@H]1CCCCO[C@H](CN(C)C(=O)C2CCCCC2)[C@@H](C)CN([C@@H](C)CO)C(=O)c2cc(NC(=O)Nc3ccc(F)cc3)ccc2O1	Env fusion inh 57.4[16.7 µM] (no result: MITF act, Wnt bcat act)
Cc1ccc(-n2c(C)cc(C(=O)CSc3nncs3)c2C)cc1	none (no result: Env fusion inh, GSIS activator, CFTR F508del cor, Wnt bcat act)
CN(C)CCC(=O)N1C/C(=C/c2ccccc2)C(=O)/C(=C\c2ccccc2)C1	Env fusion inh 75.3
CO[C@@H]1CN(C)C(=O)c2ccc(NC(=O)Nc3cccc(Cl)c3)cc2OC[C@H](C)N(C(=O)Nc2c(C)noc2C)C[C@H]1C	none (no result: Env fusion inh, MITF act, Wnt bcat act)
COc1cc(C(=O)Nc2nnc(SCC(=O)NCC3CCCO3)s2)cc(OC)c1OC (stereo unspecified)	none
COc1ccc(C(=O)/C=C/C(=O)N(CC(=O)NC2CCCCC2)Cc2cccs2)c(O)c1	none
CN(C)c1ccnc2sc3c(SCc4ccc(Cl)cc4)ncnc3c12	MITF act 91 (no result: CFTR F508del cor, Wnt bcat act)
Cc1ccc(C(=O)CSc2nnc3ccccn23)c(C)c1	Wnt bcat act 33.1
COC(=O)C(NC(=O)c1ccc(F)cc1)(Nc1ncc(S(=O)(=O)c2ccc([N+](=O)[O-])cc2)s1)C(F)(F)F (stereo unspecified)	Env fusion inh 127 (no result: GSIS activator, CFTR F508del cor, Wnt bcat act)
Clc1ccc(-c2cn3c(n2)SCC3)cc1	Wnt bcat act 46.8
O=C(Cc1ccccn1)N1CC(=O)N2[C@H](CO)[C@H](c3ccc(C#CC4CCCC4)cc3)[C@H]2C1	none (no result: MITF act, Wnt bcat act)
C(=NOCCc1ccccc1)c1ccncc1	MITF act 90.7 (no result: GSIS activator)
CSc1nc(Cl)cc(N2CCOCC2)n1	GSIS activator 53
O=C(/C=C/c1ccc(O)cc1)c1ccccc1	Wnt bcat act 37.7
CC(Oc1ccc(F)cc1)c1nnc(SCC(=O)N(c2ccccc2)C2CCS(=O)(=O)C2)o1 (stereo unspecified)	none
CN(C)CCNc1ccc2ncn3c4ccc(O)cc4c(=O)c1c23	CFTR F508del cor 20.8 (no result: GSIS activator)
O=S(=O)(c1cccc(Br)c1)N1CCN(c2ncnc3scc(-c4ccccc4)c23)CC1	none
COC(=O)C1C(=O)c2c([nH]c(C(=O)OC3CCCC3)c2C)CC1C (stereo unspecified)	MITF act 107.1 (no result: Env fusion inh, GSIS activator, CFTR F508del cor, Wnt bcat act)
Cc1ccc(NC(=O)C2CCCN(c3ncccn3)C2)cc1F (stereo unspecified)	MITF act 134.1 (no result: CFTR F508del cor, Wnt bcat act)
C[C@H](CO)N1C[C@H](C)[C@@H](CN(C)C(=O)c2ccc(F)cc2)Oc2ncc(/C=C/c3ccccc3)cc2C1=O	none (no result: MITF act, Wnt bcat act)
N#CC(C#N)=C1C=C2C=C(N3CCCCCC3)CCC2CC1 (stereo unspecified)	CFTR F508del cor 66.6
Cc1ccc(/C(=N/Nc2ncnc3ccccc23)C(=O)O)cc1	Wnt bcat act 44.4
O=C(COC(=O)c1ccccc1NC(=O)c1ccccc1)c1ccc([N+](=O)[O-])cc1	none (no result: Env fusion inh, GSIS activator, CFTR F508del cor, Wnt bcat act)
COCC(=O)N1CC2(C1)[C@H](c1ccc(C3=CCCC3)cc1)[C@H](CO)N2C(=O)COC	none (no result: Env fusion inh, MITF act, Wnt bcat act)
C[C@@H]1CN([C@H](C)CO)C(=O)c2cc(NC(=O)Nc3ccc(C(F)(F)F)cc3)ccc2O[C@H]1CN(C)S(C)(=O)=O	none (no result: Env fusion inh, MITF act, Wnt bcat act)
COCC(C)n1c(SC(C)C(=O)NC2CCCCC2C)nc2ccccc2c1=O (stereo unspecified)	none
COC(=O)CCC[C@H]1CC2(C[C@H](CCCO[Si](C)(C)C(C)(C)C)N1C(=O)OC(C)(C)C)OCCO2	Env fusion inh 74.4
Clc1ccc(COn2nnc3ccccc32)c(Cl)c1	MITF act 99 (no result: Env fusion inh, GSIS activator, CFTR F508del cor)
C[C@@H]1CN([C@H](C)CO)C(=O)c2cc(-c3ccc(C(=O)N(C)C)cc3)cnc2O[C@@H]1CN(C)C	none (no result: MITF act, Wnt bcat act)
Cc1ccc2cc3cc(C(=O)NCCN4CCOCC4)oc3nc2c1	Env fusion inh 59 (no result: GSIS activator, CFTR F508del cor)
